Test results as given in article PMC10214531.

Molecular target: Guanine nucleotide-binding protein G(I)/G(S)/G(T) subunit beta-1 (UniProt P62873)
Experiment: cross-link between two proteins; cross-linking mass spectrometry

Substance: Guanine nucleotide-binding protein G(I)/G(S)/G(O) subunit gamma-2, P59768
- listed as a hit: yes
